hcDAF-12 act = H. contortus DAF-12 nuclear receptor activators, primary screen, cell-based, luminescence, HEK293, lit1-tk-luc reporter | HEK293 hcDAF-12 lit1-tk-luc reporter; 0% DMSO, 100% Δ7-dafachronic acid | activation, % at 6.8 µM | 1.4% of 370,000 active | AID 652067, 2013;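 active = activation above the mean of all tested compounds plus 3 SD, cut at about 5.5% in these data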;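 note: 100% = response to 3 µM Δ7-dafachronic acid high control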
AHR act = AHR activators, primary screen, cell-based, luminescence, luciferase reporter, human; AID 2796, 2010; activation, % at 5 µM; AHR-responsive luciferase reporter cells; 2.5% of 320,000 active; Aryl hydrocarbon receptor (Homo sapiens), P35869; in the data active = activation above about 47%;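 note: 0% = vehicle wells and 100% = reference agonist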
ssDAF-12 act = S. stercoralis DAF-12 nuclear receptor activators, primary screen, cell-based, luminescence, HEK293, GRIP1 co-expression, lit1-tk-luc. activation, % at 6.8 µM. HEK293 ssDAF-12/GRIP1 lit1-tk-luc reporter; % of 3 µM dafachronic acid response. Nuclear hormone receptor DAF-12 (Strongyloides stercoralis). 1% of 370,000 active;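 active = activation above the mean over all tested compounds plus 3 SD, cut at about 0.9% in these data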;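 note: 0% = DMSO-only wells and 100% = 3 µM delta7-dafachronic acid wells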
DAX1 inh-1 = DAX1 (NR0B1) inhibitors, primary screen, cell-based, HEK293, Gal4-DAX1, luciferase luminescence. Nuclear receptor subfamily 0 group B member 1 (Homo sapiens), P51843. HEK293 Gal4-DAX1 luciferase reporter. inhibition, % at 6.75 µM. 0.99% of 340,000 active. AID 504766, 2011;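 active = inhibition above the mean over all tested compounds plus 3 SD, cut at about 4.2% in these data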;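 note: 0% = DAX1-transfected cells with DMSO and 100% = empty-vector control cells with DMSO; inhibition shows as a rise in luminescence from relieved DAX1 repression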
hgDAF12 agonist = H. glycines DAF-12 receptor agonists, primary screen, cell-based, luminescence, HEK293, GAL4 fusion, UAS-luciferase | Nuclear hormone receptor DAF-12 (Heterodera glycines), GAL4 fusion | HEK293 GAL4-hgDAF12 UAS-luciferase reporter, agonist luminescence; normalized to butyrate control | activation, % at 6.8 µM | 1.8% of 370,000 active | AID 687014, 2013;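 active = activation above a cutoff set at the mean of all screened compounds plus 3 SD, cut at about 10% in these data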;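 note: 0% = DMSO wells and 100% = sodium butyrate wells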
DAX1 inh-2 = DAX1 (NR0B1) inhibitors on StAR promoter, primary screen, cell-based, luminescence, SF-1 (NR5A1), full-length DAX-1; AID 652010, 2013; 1.1% of 370,000 active; HEK293T StAR-luciferase reporter, SF-1/DAX-1 repression relief; inhibition, % at 6.8 µM;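 active = inhibition above the mean over all tested compounds plus 3 SD, cut at about 3.6% in these data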;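 note: 0% = DAX-1 cells with DMSO and 100% = cells lacking DAX-1 with DMSO; higher inhibition means more luminescence from relief of DAX-1 repression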
hgDAF12 conf = H. glycines DAF-12 receptor agonists, confirmation, cell-based, luminescence, HEK293, GAL4-LBD fusion; shares compounds with hgDAF12 agonist; HEK293 GAL4-hgDAF12 luciferase reporter, agonist mode; percent of butyrate response; activation, % at 6.8 µM; 80% of 3,300 active; AID 743050, 2013;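 active = mean activation over triplicate wells above the hit cutoff derived from the earlier primary screen, cut at about 11% in these data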;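 note: 0% = DMSO low control and 100% = 2 mM sodium butyrate high control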
LXR ag 2 = LXR agonists, Gal4 luciferase reporter, confirmation, counter-screen for hgDAF-12 agonist project, cell-based, luminescence, HEK293, H. glycines campaign; AID 743051, 2013; 24 h; shares compounds with hgDAF12 agonist; 3,300 tested, under 10 active; activation, % at 6.8 µM;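 active = mean activation of the triplicate above a set limit carried over from the primary screen, none filed active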
Active calls of the source: *. Rows were chosen to be rich in hits. Some 5.7% of all compounds tested hit in one or more screens of this group.

Screening O=C(CSCSCC(=O)Nc1ccc2c(c1)OCO2)Nc1ccc2c(c1)OCO2 returned hcDAF-12 act -1, AHR act 1, ssDAF-12 act -1, DAX1 inh-1 -1, hgDAF12 agonist 0 and DAX1 inh-2 -1.
`Cc1cccc(-c2ccc3c(c2)[C@@H]2C[C@H]4[C@@H](CN2CC3)[C@H](C)ON4C)c1` gave hcDAF-12 act 0, ssDAF-12 act 0, hgDAF12 agonist 0 and DAX1 inh-2 0.
Screening CN(C)S(=O)(=O)N1CCCC(C(=O)c2ccc(C(F)(F)F)cc2)C1 (stereo not given) returned hcDAF-12 act 0, AHR act 1, ssDAF-12 act -1, DAX1 inh-1 -1, hgDAF12 agonist 1 and DAX1 inh-2 0.
For COc1ccc(/C=N/Nc2nccnc2Cl)c(OC)c1 the results were hcDAF-12 act 2, AHR act 9, ssDAF-12 act 0, DAX1 inh-1 2, hgDAF12 agonist 21*, DAX1 inh-2 3, hgDAF12 conf 13* and LXR ag 2 0.
`CCS(=O)(=O)N1Cc2ccccc2CC1C(=O)Nc1cccc(OC)c1` (stereo not given) gave hcDAF-12 act 3, AHR act 6, ssDAF-12 act 0, DAX1 inh-1 1, hgDAF12 agonist 14*, DAX1 inh-2 0, hgDAF12 conf 4 and LXR ag 2 0.
For O=C(NCc1ccncc1)C1Cc2c(-c3ccc4c(c3)OCO4)ccnc2O1 (stereo not given) the results were hcDAF-12 act 1, ssDAF-12 act -1, hgDAF12 agonist 3 and DAX1 inh-2 1.
O=C(NN=C1CCCC1)c1cc(-c2ccccc2)n[nH]1 was read as hcDAF-12 act -2, AHR act 23, ssDAF-12 act -1, DAX1 inh-1 -1, hgDAF12 agonist 2 and DAX1 inh-2 0.
Cc1ccc(CNC(=O)C2(S(=O)(=O)c3ccccc3)CC=CC2)cc1 was read as AHR act 9 and DAX1 inh-1 1.
`C/C(=N/NC(=O)c1cccs1)c1ccco1` gave hcDAF-12 act 3, AHR act 23, ssDAF-12 act 0, DAX1 inh-1 2, hgDAF12 agonist 18*, DAX1 inh-2 3, hgDAF12 conf 9 and LXR ag 2 0.
Screening O=C(NC(c1ccccc1)c1ccccc1)c1cccc(S(=O)(=O)NCc2ccccc2)c1 returned hcDAF-12 act 0, AHR act 0, ssDAF-12 act 0, DAX1 inh-1 -2, hgDAF12 agonist 5 and DAX1 inh-2 0.
`COc1ccc(/C=N/Nc2ccccn2)cc1O` gave hcDAF-12 act 4, AHR act 1, ssDAF-12 act 0, DAX1 inh-1 3, hgDAF12 agonist 17*, DAX1 inh-2 2, hgDAF12 conf 12* and LXR ag 2 0.
Oc1cccc(/C=N\Nc2nncc(-c3ccccc3)n2)c1 was read as hcDAF-12 act 3, AHR act 4, ssDAF-12 act 0, DAX1 inh-1 1, hgDAF12 agonist 16*, DAX1 inh-2 1, hgDAF12 conf 12* and LXR ag 2 1.
COc1ccc(/C=C2/N=C3CCCCCN3C2=O)cc1 was read as hcDAF-12 act 0, AHR act 1, ssDAF-12 act -1, DAX1 inh-1 0, hgDAF12 agonist 5 and DAX1 inh-2 1.
`N#Cc1c(NC(=O)c2cnccn2)sc2c1CCCC2` gave hcDAF-12 act 4, AHR act 69*, ssDAF-12 act -1, DAX1 inh-1 2, hgDAF12 agonist 14*, DAX1 inh-2 -1, hgDAF12 conf 13* and LXR ag 2 0.
COc1ccccc1CN1C[C@@H]2C[C@@H](c3[nH]c4c(C)cccc4c3C)N3CCC[C@@]23C1=O was read as hcDAF-12 act 0, AHR act 19, ssDAF-12 act 0, DAX1 inh-1 0, hgDAF12 agonist -1 and DAX1 inh-2 0.
Screening Cc1cnc(C(=O)Nc2ccc3c(c2)CCC3)cn1 returned hcDAF-12 act 4, AHR act -3, ssDAF-12 act 0, DAX1 inh-1 1, hgDAF12 agonist 14*, DAX1 inh-2 4.1*, hgDAF12 conf 17* and LXR ag 2 1.
Screening C=C(C)[C@@H](O)COc1c2ccoc2cc2oc(=O)ccc12 returned hcDAF-12 act -1, AHR act 30, ssDAF-12 act 0, DAX1 inh-1 -1, hgDAF12 agonist -1 and DAX1 inh-2 -1.
For Cc1c(C(=O)N(C)C(C)c2ccncn2)oc2c(F)cccc12 (stereo not given) the results were hcDAF-12 act 0, AHR act 7, ssDAF-12 act 0, DAX1 inh-1 0, hgDAF12 agonist 0 and DAX1 inh-2 0.
For Cc1cccc(C(=O)Nc2sc3c(c2C#N)CCCCC3)c1 the results were hcDAF-12 act 3, AHR act 9, ssDAF-12 act 0, DAX1 inh-1 3, hgDAF12 agonist 15*, DAX1 inh-2 2, hgDAF12 conf 17* and LXR ag 2 1.
For COCCOc1ccc(C(F)(F)F)cc1NC(=O)COC(=O)c1cc[n+]([O-])cc1 the results were hcDAF-12 act 0, AHR act 4, ssDAF-12 act -1, DAX1 inh-1 2, hgDAF12 agonist 2 and DAX1 inh-2 2.
`CC(=O)c1cccc(NC(=O)c2ccc(-c3ccccc3[N+](=O)[O-])o2)c1` gave hcDAF-12 act 1, AHR act 11, ssDAF-12 act -1, DAX1 inh-1 2, hgDAF12 agonist 14*, DAX1 inh-2 2, hgDAF12 conf 13* and LXR ag 2 1.
For COc1ccc(-c2ccc(C(=O)Nc3cccc(F)c3)c3occc23)c(C)c1 the results were hcDAF-12 act 4, ssDAF-12 act 0, hgDAF12 agonist 14*, DAX1 inh-2 3.7*, hgDAF12 conf 6 and LXR ag 2 1.
